Screening data as filed in PubChem BioAssay.
ADAM17 inh = ADAM17 inhibitors, primary screen, biochemical, QFRET; recombinant ADAM17, EDANS/DABCYL FRET peptide cleavage; hit rate 0.83% among 370,000; inhibition, % at 6.95 µM;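 active means inhibition above the mean of compounds lying between control limits plus 3 SD, set per campaign, cut at about 8.5% in these data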;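 further: 0% = DMSO-only wells as the low control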
PLC-beta3 inh = human PLC-beta3 inhibitors, primary screen, biochemical, fluorescence | AID 720704, 2013 | 1-phosphatidylinositol 4,5-bisphosphate phosphodiesterase beta-3 (Homo sapiens), Q01970 | inhibition, % at 12.2 µM | Purified PLC-beta3, fluorogenic substrate | hit rate 0.18% among 370,000; in the data active means inhibition above about 11%;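 further: 0% = median of compound wells on plate and 100% = full blocker control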
KLK7 zymogen act = proKLK7 zymogen activators, primary screen, biochemical, fluorescence intensity. purified proKLK7, EDANS-DABCYL substrate fluorescence; 100% is mature enzyme control, 0% vehicle. activation, % at 7 µM. hit rate 0.9% among 370,000;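 active means activation above the mean of all tested compounds plus 3 SD, computed per campaign excluding outliers beyond control limits, cut at about 13% in these data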
sPLA2-III inh = human group III sPLA2 inhibitors, primary screen, biochemical, QFRET, BODIPY PC-A2 liposome substrate; inhibition, % at 12.2 µM; hit rate 0.56% among 370,000; QFRET BODIPY PC-A2 liposome hydrolysis, fluorescence;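 active means inhibition above mean plus 3 SD of compounds lying within the high and low control bounds, cut at about 19% in these data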;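 further: 0% = median of test compound wells and 100% = no enzyme DMSO wells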
PLCg1 inh = PLC-gamma1 enzyme inhibitors, primary screen, biochemical, fluorescence, purified enzyme; fluorogenic substrate; hit rate 0.84% among 370,000; 1-phosphatidylinositol 4,5-bisphosphate phosphodiesterase gamma-1 (Homo sapiens), P19174; inhibition, % at 12.2 µM; in the data active means inhibition above about 9.5%
ADAM10 inh = human ADAM10 inhibitors, primary screen, biochemical, QFRET, HTS | Disintegrin and metalloproteinase domain-containing protein 10 (Homo sapiens), O14672 | recombinant ADAM10, EDANS/DABCYL FRET peptide cleavage, 3 h | inhibition, % at 7 µM | hit rate 0.62% among 370,000 | AID 720582, 2013;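 active means inhibition above a per-campaign cutoff equal to the mean of compounds falling between control-based bounds plus 3 SD, cut at about 20% in these data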;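 further: 0% = DMSO wells while the 100% control is not disclosed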
proKLK7 act conf = proKLK7 zymogen activators, confirmation, biochemical, fluorescence intensity, triplicate | shares compounds with KLK7 zymogen act | purified proKLK7, EDANS-DABCYL substrate fluorescence; scaled: vehicle 0, mature enzyme 100 | activation, % at 7 µM | hit rate 68% among 3,200 | AID 686949, 2013;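 active means activation, as change over the incubation, above the mean of all tested compounds plus 3 SD, cut at about 13% in these data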
EDANS-DABCYL int = EDANS-DABCYL substrate optical interference, artefact control for kallikrein-7 zymogen activator project, biochemical, fluorescence intensity, high throughput | shares compounds with KLK7 zymogen act | no enzyme, 4 h; solvent 0%, active enzyme control 100% | activation, % at 7 µM | hit rate 80% among 3,200 | AID 686952, 2013;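 active means activation above the all-compound mean plus 3 SD, ignoring values outside control-based bounds, cut at about 4.8% in these data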;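 further: value is the 4 h activation minus the activation read at time zero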
Active calls of the source: *. Rows were chosen to be rich in hits. Some 3.4% of all compounds tested hit in one or more screens of this group.

For Cc1cccc(Cn2cc(COC(=O)NCC(C)C)nn2)c1 the results were ADAM17 inh 1.8, PLC-beta3 inh -1.5, KLK7 zymogen act -0.2, sPLA2-III inh 7.0, PLCg1 inh 4.0 and ADAM10 inh 1.9.
C=C(C)Cn1c(SCC(=O)NN=Cc2c(O)ccc3ccccc23)nnc1-c1ccc(Br)cc1 was read as ADAM17 inh -4.9, PLC-beta3 inh -8.7, KLK7 zymogen act -19.3, sPLA2-III inh 5.4, PLCg1 inh -4.5 and ADAM10 inh -11.9.
For COC(=O)[C@H]1C[C@]2(C(/C=C(\C)CCC=C(C)C)S(=O)(=O)c3ccccc3)c3ccccc3N[C@H]2N1 (stereo not given in full) the results were ADAM17 inh -3.4, PLC-beta3 inh 1.3, sPLA2-III inh -10.4, PLCg1 inh -0.6 and ADAM10 inh 1.7.
Screening COc1ccc(S(=O)(=O)N(CCC#N)Cc2ccco2)cc1OC returned ADAM17 inh -1.8, PLC-beta3 inh -1.9, KLK7 zymogen act 0.2, sPLA2-III inh -0.4, PLCg1 inh 3.3 and ADAM10 inh 5.2.
Cc1ccccc1NC(=O)OCCCN1C(=O)CCC12CCC(C)CC2 (stereo not given) was read as ADAM17 inh -1.7, PLC-beta3 inh -0.2, KLK7 zymogen act 0.0, sPLA2-III inh 3.5, PLCg1 inh 2.4 and ADAM10 inh -3.1.
Screening N#Cc1cnn2c3c(cnc12)C(=O)N1CCc2ccccc2C1C3 (stereo not given) returned ADAM17 inh -63.1, PLC-beta3 inh -37.3, KLK7 zymogen act 76.6*, sPLA2-III inh -35.6, PLCg1 inh -33.5, ADAM10 inh -251.2, proKLK7 act conf -181.5 and EDANS-DABCYL int -138.0.
For CC(=O)Nc1ccc(S(=O)(=O)Nc2ccc3c(c2)OCCO3)cc1Cl the results were ADAM17 inh 0.1, PLC-beta3 inh -2.9, KLK7 zymogen act 0.3, sPLA2-III inh 0.6, PLCg1 inh 0.2 and ADAM10 inh 5.3.
For COC(=O)c1ccc(NC(=O)C2CC3CCC2C3)cc1 (stereo not given) the results were ADAM17 inh 0.7, PLC-beta3 inh 0.8, KLK7 zymogen act 0.3, sPLA2-III inh 0.7, PLCg1 inh 5.5 and ADAM10 inh 2.4.
Screening COc1ccc(C2c3ccccc3NC3C2C(=O)N(Cc2ccc(OC)cc2OC)[C@H]3Cc2ccccc2)cc1 (stereo not given in full) returned ADAM17 inh -8.9, PLC-beta3 inh -6.9, KLK7 zymogen act -0.4, sPLA2-III inh 5.1, PLCg1 inh -0.8 and ADAM10 inh -9.4.
O=C(c1cccc2ccccc12)N1CCC(N2CCN(c3ccccc3)CC2)CC1 was read as ADAM17 inh 5.8, PLC-beta3 inh 4.5, KLK7 zymogen act 0.0, sPLA2-III inh -3.3, PLCg1 inh 14.6* and ADAM10 inh 11.2.
Screening CC(C)(C)NC(=O)Nc1ccc2nccnc2c1 returned ADAM17 inh -492.8, PLC-beta3 inh inactive, KLK7 zymogen act 64.2*, sPLA2-III inh 6.5, PLCg1 inh inactive, ADAM10 inh inactive, proKLK7 act conf 69.5* and EDANS-DABCYL int 77.3*.
CCN(C(=O)c1cc2c(=O)n3ccccc3nc2n1CCCOC)C1CCCCC1 was read as ADAM17 inh inactive, PLC-beta3 inh inactive, KLK7 zymogen act 54.7*, sPLA2-III inh -1.0, PLCg1 inh inactive, ADAM10 inh inactive, proKLK7 act conf 76.4* and EDANS-DABCYL int 78.2*.
For CC(C)CCN(C)C1CCN(C(=O)Nc2ccccc2)CC1 the results were ADAM17 inh -1.5, PLC-beta3 inh 2.8, KLK7 zymogen act -0.2, sPLA2-III inh -1.7, PLCg1 inh -2.2 and ADAM10 inh -8.1.
Screening CCCCC1(C)Nc2ccccc2-c2nc3ccccc3n21 (stereo not given) returned ADAM17 inh inactive, PLC-beta3 inh inactive, KLK7 zymogen act 62.5*, sPLA2-III inh 0.2, PLCg1 inh inactive, ADAM10 inh inactive, proKLK7 act conf -11.0 and EDANS-DABCYL int -12.3.
COc1cc2c(cc1OC)CC(=O)N(C)CC2 was read as ADAM17 inh 0.3, PLC-beta3 inh 2.5, KLK7 zymogen act 0.7, sPLA2-III inh -1.2, PLCg1 inh 3.6 and ADAM10 inh 3.0.
`O=C(NCCc1ccccc1)OCc1cn(Cc2cccc(C(F)(F)F)c2)nn1` gave ADAM17 inh -0.5, PLC-beta3 inh -0.3, KLK7 zymogen act 0.2, sPLA2-III inh -11.8, PLCg1 inh -2.2 and ADAM10 inh 8.0.
Cc1ccccc1-c1ccc2c(c1)[C@@H]1C[C@H](N(C)CC3CCCCC3)[C@H]([C@H](C)O)CN1CC2 was read as ADAM17 inh -18.9, PLC-beta3 inh -106.0, KLK7 zymogen act 12.6*, sPLA2-III inh 7.5, PLCg1 inh -83.7, ADAM10 inh -77.3, proKLK7 act conf 5.7 and EDANS-DABCYL int 7.1*.
For O=C(CSc1ccccc1)NC1CCCCN(Cc2cccc(Cl)c2)C1=O (stereo not given) the results were ADAM17 inh -0.3, PLC-beta3 inh -1.3, KLK7 zymogen act 0.1, sPLA2-III inh -9.1, PLCg1 inh -1.2 and ADAM10 inh -0.2.
Screening C[C@H](O)[C@@H]1C(=O)N2CCc3c([nH]c4ccccc34)[C@@H]2C[C@@H]1N(C)C(=O)Nc1cc(Cl)cc(Cl)c1 returned ADAM17 inh -186.5, PLC-beta3 inh -284.0, KLK7 zymogen act 19.0*, sPLA2-III inh -51.7, PLCg1 inh -208.2, ADAM10 inh inactive, proKLK7 act conf 6.4 and EDANS-DABCYL int 6.1*.
COc1ccc(-c2cc3ccc(O)cc3oc2=O)cc1OC was read as ADAM17 inh inactive, PLC-beta3 inh inactive, KLK7 zymogen act 42.2*, sPLA2-III inh -8.4, PLCg1 inh inactive, ADAM10 inh inactive, proKLK7 act conf 70.6* and EDANS-DABCYL int 70.7*.
